The supplement of paper PMC10849652
The full data set covers some 7,900 targets. This sample favours those with a hit. About 0.6% of all pairs of compound and target were hits.

Each target was assayed with NC(=O)c1cnc(N[C@@H]2CCCC[C@@H]2N)nc1Nc1cccc(-n2nccn2)c1 (assay: log2 fold change, soluble protein after heating vs DMSO (PISA); higher = thermal stabilisation; K562 cells, 10 uM, 30 min; active = over 0.2 and 3.5 SD of the protein, either way, in both replicates (recomputed)).
Procedure, shortened: (§1)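 Soluble protein was quantified by TMTpro 16plex LC-MS/MS after channel sums were equalised. It was obtained as the supernatant after 21,000xg for 90 min from pooled aliquots of K562 cells (2×10^6 cells/mL, 10 μM compound, 30 min) heated for 3 min across 48°C-58°C and extracted in PBS with 0.5% NP-40 at 4°C. Thermal stability values are relative to control samples and come from duplicates. They are given as log2 fold changes.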

Sequence of UniProt Q9BRX2 (Q9BRX2 whole entry, looked up): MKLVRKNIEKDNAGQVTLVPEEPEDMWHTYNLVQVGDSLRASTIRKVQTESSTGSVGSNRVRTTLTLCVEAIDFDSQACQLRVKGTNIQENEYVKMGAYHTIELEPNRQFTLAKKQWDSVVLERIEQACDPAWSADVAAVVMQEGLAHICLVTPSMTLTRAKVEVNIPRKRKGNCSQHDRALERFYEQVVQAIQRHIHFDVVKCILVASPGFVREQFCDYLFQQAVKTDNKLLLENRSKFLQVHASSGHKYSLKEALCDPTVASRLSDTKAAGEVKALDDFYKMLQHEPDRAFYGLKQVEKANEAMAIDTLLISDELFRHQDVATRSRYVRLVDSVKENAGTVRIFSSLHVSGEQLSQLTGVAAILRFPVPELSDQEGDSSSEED
Sequence of UniProt P11216 (P11216 whole entry, looked up): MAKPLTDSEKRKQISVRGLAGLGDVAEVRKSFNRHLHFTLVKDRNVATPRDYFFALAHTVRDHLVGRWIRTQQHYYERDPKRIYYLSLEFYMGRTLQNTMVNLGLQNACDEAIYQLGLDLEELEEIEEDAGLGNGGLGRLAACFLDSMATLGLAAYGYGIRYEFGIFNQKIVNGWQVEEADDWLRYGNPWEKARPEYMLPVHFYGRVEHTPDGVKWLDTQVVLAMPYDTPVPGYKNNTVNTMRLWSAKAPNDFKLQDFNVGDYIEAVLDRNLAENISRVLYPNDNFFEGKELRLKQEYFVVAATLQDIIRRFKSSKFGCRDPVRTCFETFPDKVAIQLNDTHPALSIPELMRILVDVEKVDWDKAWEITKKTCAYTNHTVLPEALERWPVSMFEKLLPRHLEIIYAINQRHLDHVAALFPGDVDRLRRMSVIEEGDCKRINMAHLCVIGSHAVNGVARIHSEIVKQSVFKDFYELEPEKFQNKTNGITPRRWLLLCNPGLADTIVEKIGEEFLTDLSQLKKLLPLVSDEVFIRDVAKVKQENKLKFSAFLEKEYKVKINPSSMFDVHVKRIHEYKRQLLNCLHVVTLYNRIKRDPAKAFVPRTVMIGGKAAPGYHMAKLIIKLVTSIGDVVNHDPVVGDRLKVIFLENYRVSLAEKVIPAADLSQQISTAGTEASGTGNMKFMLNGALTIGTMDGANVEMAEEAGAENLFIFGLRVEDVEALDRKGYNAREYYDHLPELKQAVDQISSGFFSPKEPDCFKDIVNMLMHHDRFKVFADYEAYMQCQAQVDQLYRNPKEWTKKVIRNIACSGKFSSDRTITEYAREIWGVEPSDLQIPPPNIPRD
Sequence of UniProt P35998 (P35998 whole entry, looked up): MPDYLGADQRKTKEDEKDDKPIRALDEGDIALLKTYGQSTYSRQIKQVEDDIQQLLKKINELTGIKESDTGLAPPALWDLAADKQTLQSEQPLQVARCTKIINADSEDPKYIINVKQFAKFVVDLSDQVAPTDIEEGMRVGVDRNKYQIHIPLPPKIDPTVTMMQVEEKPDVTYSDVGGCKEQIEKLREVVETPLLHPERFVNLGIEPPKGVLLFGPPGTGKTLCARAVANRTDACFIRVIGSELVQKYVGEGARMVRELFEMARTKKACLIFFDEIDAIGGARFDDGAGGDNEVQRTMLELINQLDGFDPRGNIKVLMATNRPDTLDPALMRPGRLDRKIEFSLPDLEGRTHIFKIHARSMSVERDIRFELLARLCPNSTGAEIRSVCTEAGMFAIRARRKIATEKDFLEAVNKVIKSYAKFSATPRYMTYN
Sequence of UniProt O15162 (O15162 whole entry, looked up): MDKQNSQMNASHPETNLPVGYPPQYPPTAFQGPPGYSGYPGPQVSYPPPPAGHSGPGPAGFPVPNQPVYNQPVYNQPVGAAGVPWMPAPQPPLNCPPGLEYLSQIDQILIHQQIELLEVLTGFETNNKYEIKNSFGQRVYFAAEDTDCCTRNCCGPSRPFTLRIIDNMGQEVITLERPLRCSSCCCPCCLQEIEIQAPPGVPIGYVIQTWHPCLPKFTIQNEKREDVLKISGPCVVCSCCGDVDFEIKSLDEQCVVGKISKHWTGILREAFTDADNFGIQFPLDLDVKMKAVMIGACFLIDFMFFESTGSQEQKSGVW
Sequence of UniProt Q16822 (Q16822 whole entry, looked up): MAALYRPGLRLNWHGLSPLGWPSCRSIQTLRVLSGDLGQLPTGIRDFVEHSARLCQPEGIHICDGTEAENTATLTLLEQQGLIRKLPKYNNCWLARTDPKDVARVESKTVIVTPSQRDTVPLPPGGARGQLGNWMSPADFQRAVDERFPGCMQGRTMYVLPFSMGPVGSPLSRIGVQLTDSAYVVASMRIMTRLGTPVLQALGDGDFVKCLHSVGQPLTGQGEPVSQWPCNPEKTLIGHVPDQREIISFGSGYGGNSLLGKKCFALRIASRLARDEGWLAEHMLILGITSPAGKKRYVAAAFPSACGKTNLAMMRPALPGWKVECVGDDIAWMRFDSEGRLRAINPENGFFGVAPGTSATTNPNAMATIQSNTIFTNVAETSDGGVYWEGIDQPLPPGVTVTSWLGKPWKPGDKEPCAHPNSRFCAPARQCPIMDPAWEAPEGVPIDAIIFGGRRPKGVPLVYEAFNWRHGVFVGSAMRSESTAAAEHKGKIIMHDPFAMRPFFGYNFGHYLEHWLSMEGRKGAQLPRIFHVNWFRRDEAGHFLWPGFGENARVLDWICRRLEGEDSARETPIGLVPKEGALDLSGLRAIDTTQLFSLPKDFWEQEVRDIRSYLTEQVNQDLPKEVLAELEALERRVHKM
Sequence of UniProt O60256 (O60256 whole entry, looked up): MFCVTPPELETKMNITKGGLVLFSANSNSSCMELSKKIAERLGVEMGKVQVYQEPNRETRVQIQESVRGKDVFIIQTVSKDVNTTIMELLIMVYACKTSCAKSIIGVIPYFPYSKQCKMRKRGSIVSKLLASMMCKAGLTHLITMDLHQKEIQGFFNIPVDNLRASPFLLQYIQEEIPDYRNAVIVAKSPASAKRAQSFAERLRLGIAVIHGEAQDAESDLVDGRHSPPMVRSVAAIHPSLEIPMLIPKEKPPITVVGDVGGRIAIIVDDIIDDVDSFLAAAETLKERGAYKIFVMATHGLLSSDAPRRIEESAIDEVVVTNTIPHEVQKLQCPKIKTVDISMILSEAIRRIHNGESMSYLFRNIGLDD
Sequence of UniProt Q14997 (Q14997 whole entry, looked up): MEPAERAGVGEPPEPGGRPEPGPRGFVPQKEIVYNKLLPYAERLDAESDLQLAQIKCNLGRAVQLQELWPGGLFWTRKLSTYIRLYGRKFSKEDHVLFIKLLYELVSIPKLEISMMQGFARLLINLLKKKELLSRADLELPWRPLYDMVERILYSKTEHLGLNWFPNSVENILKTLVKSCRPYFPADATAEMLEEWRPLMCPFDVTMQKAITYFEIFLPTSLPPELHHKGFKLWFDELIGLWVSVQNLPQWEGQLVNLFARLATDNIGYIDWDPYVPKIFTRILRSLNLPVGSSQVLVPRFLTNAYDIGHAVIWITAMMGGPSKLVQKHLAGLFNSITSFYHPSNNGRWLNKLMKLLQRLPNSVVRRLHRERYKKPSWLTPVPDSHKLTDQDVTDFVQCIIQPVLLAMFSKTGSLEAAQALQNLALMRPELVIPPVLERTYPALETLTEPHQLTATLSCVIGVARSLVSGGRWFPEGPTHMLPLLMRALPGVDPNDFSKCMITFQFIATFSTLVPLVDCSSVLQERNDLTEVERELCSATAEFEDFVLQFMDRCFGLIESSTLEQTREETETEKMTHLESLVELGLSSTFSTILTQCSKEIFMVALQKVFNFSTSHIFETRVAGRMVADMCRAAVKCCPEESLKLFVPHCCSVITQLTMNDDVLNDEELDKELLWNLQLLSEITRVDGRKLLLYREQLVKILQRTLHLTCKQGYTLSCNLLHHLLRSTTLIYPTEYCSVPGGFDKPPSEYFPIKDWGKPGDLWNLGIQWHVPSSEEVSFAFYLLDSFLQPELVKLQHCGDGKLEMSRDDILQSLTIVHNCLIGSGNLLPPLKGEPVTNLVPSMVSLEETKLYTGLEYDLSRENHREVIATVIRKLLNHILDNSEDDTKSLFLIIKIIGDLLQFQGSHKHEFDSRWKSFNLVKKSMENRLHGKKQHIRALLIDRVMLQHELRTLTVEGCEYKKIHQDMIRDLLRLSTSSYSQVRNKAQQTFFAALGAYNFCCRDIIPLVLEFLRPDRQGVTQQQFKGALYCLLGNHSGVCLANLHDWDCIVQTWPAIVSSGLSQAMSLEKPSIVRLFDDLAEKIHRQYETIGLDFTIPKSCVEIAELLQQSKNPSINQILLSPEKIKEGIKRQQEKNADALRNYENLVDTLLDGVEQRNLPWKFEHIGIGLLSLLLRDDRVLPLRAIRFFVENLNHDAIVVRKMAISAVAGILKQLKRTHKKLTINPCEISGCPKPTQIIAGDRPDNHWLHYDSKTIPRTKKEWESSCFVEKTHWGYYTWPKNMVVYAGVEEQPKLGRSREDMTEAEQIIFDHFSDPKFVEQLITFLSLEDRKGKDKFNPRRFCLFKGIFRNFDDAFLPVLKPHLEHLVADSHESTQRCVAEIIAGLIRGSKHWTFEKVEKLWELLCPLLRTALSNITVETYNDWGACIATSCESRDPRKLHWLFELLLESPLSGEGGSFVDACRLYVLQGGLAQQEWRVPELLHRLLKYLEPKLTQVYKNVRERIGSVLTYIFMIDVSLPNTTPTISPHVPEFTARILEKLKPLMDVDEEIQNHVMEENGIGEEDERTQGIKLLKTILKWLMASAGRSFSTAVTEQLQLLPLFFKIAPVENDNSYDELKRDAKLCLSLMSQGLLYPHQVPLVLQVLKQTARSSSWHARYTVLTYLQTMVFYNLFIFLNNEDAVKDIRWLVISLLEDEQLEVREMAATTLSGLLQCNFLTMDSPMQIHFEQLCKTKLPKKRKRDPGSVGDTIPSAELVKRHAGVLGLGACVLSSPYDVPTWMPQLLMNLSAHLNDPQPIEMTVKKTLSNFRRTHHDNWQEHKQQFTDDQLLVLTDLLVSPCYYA
Sequence of UniProt P53801 (P53801 whole entry, looked up): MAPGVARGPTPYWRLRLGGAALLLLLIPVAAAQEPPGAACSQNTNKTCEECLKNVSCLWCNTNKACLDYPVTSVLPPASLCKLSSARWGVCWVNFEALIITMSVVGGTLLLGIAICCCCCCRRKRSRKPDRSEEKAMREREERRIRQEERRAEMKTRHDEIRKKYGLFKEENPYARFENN

log2 fold change, inactive:
PYGB (UniProt P11216) -0.077, PRKCB isoform 2 (UniProt P05771) -0.037, PCYT1B (UniProt Q9Y5K3) -0.007, PRPSAP2 (UniProt O60256) 0.1, POGLUT1 (UniProt Q8NBL1) -0.057, PSMC2 (UniProt P35998) -0.013, PDE4DIP isoform 4 (UniProt Q5VU43) -0.006, PCGF2 (UniProt P35227) -0.125, POLR3K (UniProt Q9Y2Y1) 0.007, PTTG1IP (UniProt P53801) 0.026, PPP6R1 (UniProt Q9UPN7) -0.066, PIGG (UniProt Q5H8A4) -0.032, POLR2K (UniProt P53803) -0.107, PRKAR2B (UniProt P31323) -0.152, PSME4 (UniProt Q14997) -0.054, PPP1R35 (UniProt Q8TAP8) -0.004, PMPCA (UniProt Q10713) -0.059, PPP1CA (UniProt P62136) -0.051, PLSCR1 (UniProt O15162) -0.005, PDS5A (UniProt Q29RF7) -0.024, PGGT1B (UniProt P53609) -0.014, PKN2 (UniProt Q16513) -0.134, PMM2 (UniProt O15305) 0.01, PLCG1 isoform 2 (UniProt P19174) -0.193, PISD (UniProt Q9UG56) 0.019, PPIL2 (UniProt Q13356) -0.058, PCK2 (UniProt Q16822) 0, PSMC6 (UniProt P62333) 0.015, PSMD8 (UniProt P48556) 0.042, PPP2R5E (UniProt Q16537) -0.039, PRKCE (UniProt Q02156) -0.084, PIR (UniProt O00625) -0.053, PELO (UniProt Q9BRX2) -0.089, PTGFRN (UniProt Q9P2B2) 0.083, PTGR2 (UniProt Q8N8N7) -0.077, QKI (UniProt Q96PU8) -0.137, PARP16 isoform 3 (UniProt Q8N5Y8) 0.077

These targets were tested with NC1(c2ccc(-c3nc4ccn5c(=O)[nH]nc5c4cc3-c3ccccc3)cc2)CCC1 in the same assay as above.
Procedure, shortened: as §1

log2 fold change, inactive:
PYGB (UniProt P11216) -0.018, PRKCB isoform 2 (UniProt P05771) -0.118, PCYT1B (UniProt Q9Y5K3) -0.218, PRPSAP2 (UniProt O60256) 0.019, POGLUT1 (UniProt Q8NBL1) -0.008, PSMC2 (UniProt P35998) 0.026, PDE4DIP isoform 4 (UniProt Q5VU43) 0.009, PCGF2 (UniProt P35227) -0.048, POLR3K (UniProt Q9Y2Y1) 0.057, PTTG1IP (UniProt P53801) -0.222, PPP6R1 (UniProt Q9UPN7) -0.09, PIGG (UniProt Q5H8A4) -0.06, POLR2K (UniProt P53803) 0.017, PRKAR2B (UniProt P31323) -0.223, PSME4 (UniProt Q14997) -0.204, PPP1R35 (UniProt Q8TAP8) -0.037, PMPCA (UniProt Q10713) -0.02, PPP1CA (UniProt P62136) -0.019, PLSCR1 (UniProt O15162) -0.111, PDS5A (UniProt Q29RF7) -0.061, PGGT1B (UniProt P53609) -0.062, PKN2 (UniProt Q16513) -0.051, PMM2 (UniProt O15305) 0.016, PLCG1 isoform 2 (UniProt P19174) -0.197, PISD (UniProt Q9UG56) -0.009, PPIL2 (UniProt Q13356) -0.077, PCK2 (UniProt Q16822) -0.029, PSMC6 (UniProt P62333) 0.069, PSMD8 (UniProt P48556) -0.07, PPP2R5E (UniProt Q16537) -0.078, PRKCE (UniProt Q02156) -0.177, PIR (UniProt O00625) -0.195, PELO (UniProt Q9BRX2) -0.098, PTGFRN (UniProt Q9P2B2) 0.013, PTGR2 (UniProt Q8N8N7) 0.123, QKI (UniProt Q96PU8) -0.086, PARP16 isoform 3 (UniProt Q8N5Y8) 0.239
